TSHR agonist = TSH receptor (human) agonism | HEK293-CNG-TSHR cells (CNG channel as cAMP sensor), membrane potential dye, cAMP | P16473 | Potency, µM (highest dose often 57.1 µM), without a hit: top-dose activation, hits mostly activators | 73,000 compounds, 0.48% hits; active = well fitted activation curve with a large enough effect in the main read-out, with a control signal flat, not every such curve was filed as active; inconclusive = small, poorly fitted or top-dose-only effect, or a change in a side signal; inactive = no such curve, though single readings can be large or run the other way; % of control where 0% means no effect;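 also: the control signal comes from parental cells without the receptor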
Target sequence (P16473 whole entry, looked up): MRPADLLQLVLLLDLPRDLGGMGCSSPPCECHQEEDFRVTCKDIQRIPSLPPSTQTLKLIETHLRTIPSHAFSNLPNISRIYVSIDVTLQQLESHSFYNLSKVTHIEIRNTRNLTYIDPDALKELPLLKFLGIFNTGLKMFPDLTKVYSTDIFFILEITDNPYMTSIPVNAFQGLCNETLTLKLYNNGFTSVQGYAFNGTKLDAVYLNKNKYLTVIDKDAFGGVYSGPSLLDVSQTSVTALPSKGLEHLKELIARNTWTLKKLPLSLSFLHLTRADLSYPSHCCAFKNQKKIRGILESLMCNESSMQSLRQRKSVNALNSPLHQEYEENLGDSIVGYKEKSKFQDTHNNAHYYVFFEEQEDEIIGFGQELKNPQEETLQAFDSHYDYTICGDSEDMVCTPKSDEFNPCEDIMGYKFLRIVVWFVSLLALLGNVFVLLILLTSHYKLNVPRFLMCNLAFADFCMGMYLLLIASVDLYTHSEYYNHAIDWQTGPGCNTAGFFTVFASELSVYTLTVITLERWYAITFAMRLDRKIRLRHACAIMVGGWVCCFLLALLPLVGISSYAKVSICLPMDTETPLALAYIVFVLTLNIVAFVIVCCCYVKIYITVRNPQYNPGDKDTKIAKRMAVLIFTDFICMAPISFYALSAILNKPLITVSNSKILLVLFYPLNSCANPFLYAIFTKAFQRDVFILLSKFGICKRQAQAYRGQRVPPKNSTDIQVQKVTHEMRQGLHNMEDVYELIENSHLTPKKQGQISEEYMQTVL
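HEK 293 cells stably expressing TSHR and a modified CNG channel, with CNG-only parental cells as counterscreen, were preloaded 60 min at room temperature with membrane potential dye containing 100 uM RO 20-1724. Compound exposure was 30 min, and depolarization was read as fluorescence at 590 nm.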
Imprint erasure = induces erasure of genomic imprints in mouse ES cells; mouse ES Peg3-LacZ reporter, beta-gal luminescence, 40 h; Potency, µM (titrated, usually from 60.7 µM), without a hit: top-dose activity change, positive = activation, most hits filed as activators; 110,000 compounds, 0.02% hits; AID 1948
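Imprint erasure is scored as LacZ activity from the silenced maternal Peg3 allele in feeder-free female ES cells cultured 40 h with LIF. Luminescence is normalized to in-plate negative controls and fitted to the Hill equation.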
p53ts 39C kill = p53ts cell cytotoxicity, nonpermissive temperature. H1299-p53A138V viability at 39C, ATP luminescence, 24 h. Potency, µM (highest dose often 46.1 µM), inactives show at the highest dose activity change, negative = cell killing, most hits filed as cytotoxic. 130,000 compounds, 1.5% hits. AID 902; also: % is scaled to controls: 0 for no effect and ±100 for the full control effect; nearly all actives have a fitted effect of over 55% in size
p53ts 32C tox = kills p53ts cells at the permissive temperature. H1299-p53A138V at 32C, ATP luminescence viability, 24 h. Potency, µM (doses to about 46.1 µM), for the others: top-dose activity change, negative = cytotoxicity, hits mostly cytotoxic. 130,000 compounds, 0.93% hits;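 also: 0% = DMSO and -100% = full killing by reference compound; nearly all actives have a fitted effect of over 55% in size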
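H1299-p53 A138V cells (temperature-sensitive p53) exposed 24 h to up to 46 uM compound at 32C, where p53 is wild-type in conformation. Viability read as ATP luminescence and normalised to DMSO and 100 uM tamoxifen. AC50 fitted with the Hill equation.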
IkB sig inh = IkB pathway inhibition in ABC-DLBCL cells; ABC-DLBCL IkBa-CBG/CBR dual luciferase ratio, 4 h; response scale: scaled: untreated 0%, proteasome inhibitor 100%; 110,000 compounds, 0.04% hits; Potency, µM (series often up to 57.1 µM), for inactives: top-dose IkBa stabilization activation; active = well fitted curve in the direction sought with a large enough effect in the signal ratio, not every such curve was filed as active; inconclusive = small, poorly fitted or top-dose-only effect, or a change in a side signal; the % refers to the signal ratio;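 also: the direction sought is a rising ratio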
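Curves were fitted separately to fusion (green), unfused (red) and ratio luminescence, then classed by r2, magnitude and activity. Cells: OCI-Ly3, 4 h compound plus doxycycline at 37C; 10 uM MG-132 defined full response.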
HEK293 cAMP ctrl = counter-screen for TSHR agonists: cAMP increase in parental HEK293; parental HEK293 CNG cAMP sensor, membrane potential fluorescence; Potency, µM (series often up to 57.1 µM), for inactives: at the top dose activation, most hits filed as activators; 73,000 compounds, 2.5% hits; AID 938; also: % of control where 0% means no effect; nearly all actives have a fitted effect of over 55% in size
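Counterscreen for endogenous-receptor signalling: CNG-channel HEK 293 cells report cAMP rise by membrane depolarization. After 60 min dye equilibration with 100 uM RO 20-1724, compounds incubated 30 min before bottom-read fluorescence at 590 nm.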
Active calls of the source: *; ? = inconclusive; nt = not tested or not shown; [ ] = another dose, or the depositor's remark. This is a sample that favours compounds with a hit; in the whole collection about 3.1% have one here. Unless noted, calls follow the shape of the dose curve; as a rule, active = well fitted curve in the direction sought with a large enough effect; inconclusive = small, poorly fitted or top-dose-only effect, or another doubt; inactive = no such curve, though single readings can be large; an effect the other way counts as inactive or inconclusive. Potency is read from the fitted curve at half-maximal effect.

SMILES	TSHR agonist	Imprint erasure	p53ts 39C kill	p53ts 32C tox	IkB sig inh	HEK293 cAMP ctrl
CCOC(=O)CCN1C(=O)[C@H]2[C@H]3[C@H](O)[C@H](O)C/C(=N/OCc4ccccc4)[C@@H]3CC[C@@H]2C1=O	-5.4%[11.4 µM]	nt	-6.7%[9.22 µM]	1.9%[9.22 µM]	nt	6.6%[11.4 µM]
NC(=O)N[C@H]1NC(=O)NC1=O	?	-1.3%[16.8 µM]	-4.4%[20.6 µM]	-1.6%[20.6 µM]	-1.2%[25.6 µM]	12.6µM*
COc1ccc(-n2c(=O)c3ccc(C(=O)NCc4ccc(C)cc4)cc3n(CC(=O)Nc3ccc(C)cc3)c2=O)cc1	nt	-14.8%[10.9 µM]	5.01µM*	?	0.6%	nt
O=C(c1ccco1)N1CCN(S(=O)(=O)c2ccc(S(=O)(=O)NC3CCCCC3)cc2)CC1	?	-13.4%	8.5%	12.3%	1.3%	1.58µM*
CC(CCc1ccccc1)NC(=O)c1cc2sccc2n1C (stereo not drawn)	25.1µM*	nt	6.4%	9.3%	nt	41.0%
CN(C)c1ccc(CN(CC2CCCO2)C(=O)COc2ccccc2Cl)cc1 (stereo not drawn)	nt	-12.9%[10.9 µM]	-10.1%	2.0%	?	nt
Cc1cc(C)c2c(CC(=O)NCc3ccco3)coc2c1	31.6µM*	-13.8%	2.0%	9.7%	1.8%	17.5%
CCCCCC1NC(=O)NC1CCCCCC(=O)O (stereo not drawn)	2.8%	0.4%	4.0%	-0.4%	3.3%	-1.9%
COc1ccc(-c2nc(CSCC(=O)NCc3ccc4c(c3)OCO4)c(C)o2)cc1OC	8.3%	-15.5%	-1.4%	-3.8%	?	13.6%
CCCCCc1cc(O)c2c(C)cc(=O)oc2c1	?	-19.8%	29.2%	35.0%	-1.7%	3.16µM*
Cc1cc(N2CCOCC2)nc2cc(O)ccc12	?	-4.4%	-14.5%	-24.2%	-3.8%	6.31µM*
Cc1ccc(NC(=O)CSc2nc(=O)n(Cc3ccccn3)c3c2CCC3)cc1F	nt	-7.4%[10.9 µM]	-7.5%	-7.9%	?	nt
COc1ccc(NC(=O)C2CCN(S(=O)(=O)c3cn(C)cn3)CC2)cc1Cl	nt	2.7%[10.9 µM]	-0.4%	3.0%	1.0%	nt
CCn1c2ccccc2c2cc(CN3CCN(Cc4ccc(OC)c(OC)c4)CC3)ccc21	nt	-15.6%[10.9 µM]	25.1µM*	-7.2%	?	nt
CCN(CCCNC(=O)c1cc2cc3ccc(OC)cc3nc2s1)c1cccc(C)c1	nt	1.4%[10.9 µM]	12.6µM*	?	?	nt
O=C(O)c1cc(-c2cccs2)nc2cc3c(cc12)OCCO3	-3.1%	-13.2%	10µM*	?	3.0%	0.7%
COC(=O)c1ccc(Oc2nc3c(c(=O)n(C)c(=O)n3C)n2C(C)C)cc1	nt	-9.9%[10.9 µM]	-11.8%	-0.4%	-2.2%	nt
COc1cc(-c2cc(=O)c3ccccc3o2)ccc1O	7.4%	-58.2%	-18.3%	-14.0%	-3.0%[11.4 µM]	-5.2%
Cc1nc2ccccc2c(=O)n1NCc1cc(Br)cs1	?	-4.5%	12.9%	-21.4%	-2.7%	15.8µM*
CCC/C=C(\CCC)C(NC(=O)c1ccc(C(F)(F)F)cc1)c1ccccc1 (stereo not drawn)	?	-18.7%	5.4%	-2.8%	nt	15.8µM*
O=C(CSc1nnc(-c2ccc(Br)cc2)o1)Nc1cccc2ccccc12	0.0398µM*	-26.9%	1.5%	-4.7%	?	11.7%
CC(C)CN1CCCC2(CCN(C(=O)c3cccn3C)CC2)C1	?	nt	12.8%	-1.5%	0.7%[11.4 µM]	?
COc1ccc(CCNC(=O)Cc2c(C)c3cc4c(C(C)(C)C)coc4c(C)c3oc2=O)cc1	nt	14.1%[10.9 µM]	-10.6%	10.3%	3.9%	nt
COC(=O)c1ccc(CSc2nc(N)cc(N)n2)cc1	19.5%	-19.5%	?	12.6µM*	-0.9%	13.0%
COc1ccc(Cn2c(SCC(N)=O)nc3c(sc4ccccc43)c2=O)cc1	nt	11.1%[10.9 µM]	12.6µM*	-9.1%	?	nt
SMILES	TSHR agonist	Imprint erasure	p53ts 39C kill	p53ts 32C tox	IkB sig inh	HEK293 cAMP ctrl
N#Cc1ccc2ccn(CC(=O)NCc3ccccc3)c2c1	nt	-8.0%	-7.3%	-4.6%	-1.7%	11.7%
Cn1c(=O)c2c(nc(SCC(=O)Nc3ccc(F)cc3)n2Cc2ccccc2F)n(C)c1=O	nt	9.5%[10.9 µM]	5.1%	-5.8%	-0.5%	nt
C=C[C@@]1(C)CC(=O)[C@@]2(O)[C@@]3(C)[C@@H](O)CCC(C)(C)[C@@H]3[C@H](O)[C@H](OC(C)=O)[C@@]2(C)O1	?	-5.2%	-12.1%	-6.6%	-0.1%	0.0794µM*
CN(C)c1ccc(C2(c3ccc(N(C)C)cc3)OC(=O)c3cc(N(C)C)ccc32)cc1	-1.9%	-12.1%	3.9%	0.4%[1.84 µM]	1.1%	1.1%
O=[N+]([O-])c1cccc(/C=N\Nc2ccc3ccccc3n2)c1O	-12.8%[11.4 µM]	-53.3%[10.9 µM]	3.98µM*	2.51µM*	?	-5.3%[11.4 µM]
COc1ccc(C(=O)NC2CCN(S(=O)(=O)Cc3ccccc3)CC2)c(OC)c1	?	nt	14.2%	-7.6%	2.5%	10µM*
COc1ccc2c(c1)sc1nc(-c3ccccc3)cn12	?	-92.7%	1.26µM*	0.631µM*	?	?
O=C(Cn1cnc2c(nc3n2CCCCC3)c1=O)Nc1ccc(F)cc1	nt	nt	nt	-8.0%	nt	nt
CCC1CCCCN1C(=O)Cn1c(=O)oc2ccccc21 (stereo not drawn)	2.1%	-4.3%	8.7%	4.4%	1.9%	16.3%
C=CCn1c(SCC(=O)NCc2cccs2)nnc1C1CCCCC1	-1.6%[11.4 µM]	-15.4%	-8.5%	3.7%	0.8%	28.8%
O=C(COc1ccc(Cl)cc1Cl)N1CCCCCC1	?	-10.4%	0.4%	-1.7%	-1.1%	3.98µM*
O=C(Nc1ccc(Oc2ccccc2)cc1)C1CCN(S(=O)(=O)c2ccccc2)CC1	nt	-15.6%[10.9 µM]	-18.3%	3.0%	?	nt
CSCc1nnc(NC(=O)c2ccc(S(=O)(=O)N(CC(C)C)CC(C)C)cc2)o1	?	-24.4%	12.6µM*	-3.6%	-0.4%	?
O=C(O)c1cc(-c2ccc(C(F)(F)F)cc2)nc2n[nH]c(-c3ccccc3)c12	nt	-8.2%[10.9 µM]	10µM*	?	0.0%	nt
CCc1ccccc1NC(=O)c1cc2sccc2n1C	?	-14.4%	1.1%	-9.0%	0.5%	31.6µM*
O=C(c1cccc(F)c1)N1CCC2(CC1)CCN(c1ccc(-c3ccccc3)cc1)CC2	?	nt	-14.6%	-8.1%	0.9%[11.4 µM]	15.8µM*
Cc1ccc2c(c1)-c1onc(C(=O)N3CCN(c4cc(Cl)ccc4C)CC3)c1CO2	nt	-11.2%[10.9 µM]	?	4.1%	?	nt
CCOC(=O)c1cnc2ccc(C(=O)OC)cc2c1Nc1ccc(N2CCOCC2)cc1	nt	-17.0%[10.9 µM]	12.6µM*	?	2.4%	nt
Cc1nc2c(C(=O)N(C)Cc3ccccc3)c[nH]n2c(=O)c1Cc1ccc(Cl)cc1	nt	22.2%[10.9 µM]	4.8%	14.8%	-9.8%	nt
COc1cc(NC(=O)CSc2nc(-c3cccs3)cc(C(F)(F)F)n2)cc(OC)c1OC	nt	-15.1%[10.9 µM]	-8.1%	8.6%	5.5%	nt
CCC(=O)N1CCc2cc(Br)cc(S(=O)(=O)CCC(=O)N(C)c3cccc(C)c3)c21	nt	4.6%[10.9 µM]	27.1%	6.7%	-4.5%	nt
COC(=O)[C@@]1(Cc2ccccc2)[C@H]2c3cc(C(=O)N4CCCC4)n(CCSCCO)c3C[C@H]2CN1C(=O)c1ccccc1	?	-11.5%	-7.6%	2.3%	nt	?
